Screening data as filed in PubChem.
ELG1 genotox: inducers of genotoxicity in HEK293T ELG1-luciferase cells. HEK293T ELG1-luciferase reporter, luminescence, 16 h. Potency, µM (titrated, usually from 46 µM), for the others: at the top dose activity change, positive = activation, actives largely listed as activators. hit rate 1.3% among 330,000; further: % of control where 0% means no effect; nearly all actives have a fitted effect of over 60% in size
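ELG1-luciferase HEK293T cells, 2,000/well; compound pinned in; 16 hr, 37 °C, 5% CO2; ONE-Glo, 30 min RT; luminescence on CCD imager.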
FLuc counter: inhibits or activates purified firefly luciferase, miR-21 counter-screen | Potency, µM (doses to about 57.5 µM), without a hit: at the highest dose activity change, negative = inhibition, actives largely listed as inhibitors | hit rate 6.9% among 360,000 | P08659 | purified FLuc, Km substrates, luminescence inhibition | AID 588342;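 further: plate controls were vehicle for no effect and reference inhibitor for full effect; nearly all actives have a fitted effect of over 55% in size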
Target sequence (P08659 whole entry, looked up): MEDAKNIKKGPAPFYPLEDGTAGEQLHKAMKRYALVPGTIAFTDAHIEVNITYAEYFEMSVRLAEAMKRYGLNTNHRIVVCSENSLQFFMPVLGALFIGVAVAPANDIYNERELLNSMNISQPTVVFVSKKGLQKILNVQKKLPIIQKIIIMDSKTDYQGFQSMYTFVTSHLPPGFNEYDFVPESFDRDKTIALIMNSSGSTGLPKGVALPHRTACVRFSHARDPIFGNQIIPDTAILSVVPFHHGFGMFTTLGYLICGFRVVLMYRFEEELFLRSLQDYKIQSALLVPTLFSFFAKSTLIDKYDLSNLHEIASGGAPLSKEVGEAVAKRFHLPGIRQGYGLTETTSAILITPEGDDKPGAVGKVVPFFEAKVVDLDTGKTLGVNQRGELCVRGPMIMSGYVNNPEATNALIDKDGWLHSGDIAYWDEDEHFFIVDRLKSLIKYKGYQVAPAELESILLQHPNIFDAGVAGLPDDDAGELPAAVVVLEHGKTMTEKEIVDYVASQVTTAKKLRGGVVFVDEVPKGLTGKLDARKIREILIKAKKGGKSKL
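Biochemical qHTS of compounds, final roughly 60 µM downward over six points, against 10 nM purified firefly luciferase using Km concentrations of substrates (10 uM D-luciferin, 10 uM ATP) in Tris acetate pH 7.5 buffer; luminescence output.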
SMN2 splice enh: increases expression of the SMN2 splice variant; Potency, µM (titrated, usually from 46.1 µM), inactives show top-dose activity change, positive = activation, usual class: activators; hit rate 2.8% among 210,000; AID 1458; HEK293 SMN2-luciferase splicing reporter, luminescence, 30-36 h; further: % of control where 0% means no effect; nearly all actives have a fitted effect of over 55% in size
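HEK293 cells carry an SMN2 minigene-luciferase reporter in which exon 7 inclusion puts luciferase in frame. Cells were seeded at 2000 cells/well, attached for 10-12 hours, then exposed to compounds for 30-36 hours at 37C before ONE-Glo luminescence.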
NPC1 prom act: activators of NPC1 promoter; hit rate 2.4% among 320,000; Huh7 NPC1 promoter luciferase reporter, 24 h; Potency, µM (titrated, usually from 9.22 µM), without a hit: top-dose activation, actives largely listed as activators; AID 485313; further: % of control where 0% means no effect; nearly all actives have a fitted effect of over 60% in size
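Stable NPC1-promoter luciferase Huh7 line; cpd (DMSO) 24 h, 37 °C, 5% CO2; Amplite luciferase reagent 10 min RT; luminescence readout. qHTS format.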
Rab9 promoter act: activators of Rab9 promoter; hit rate 2.8% among 320,000; Huh7 Rab9 promoter-luciferase reporter, luminescence, 24 h; Potency, µM (series often up to 9.22 µM), inactives show at the top dose activation, negative = inhibition, actives largely listed as activators; AID 485297; further: % of control where 0% means no effect; nearly all actives have a fitted effect of over 60% in size
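Quantitative HTS format; Huh7 Rab9-luciferase reporter cells (1500/well) receive compound 2 h post-plating, incubate 24 h at 37 °C, then get luciferase reagent for 10 min before luminescence reading.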
An asterisk follows results filed as active; [ ] = remark or other dose. This is a sample that favours compounds with a hit; in the whole collection about 7.5% have one here. The call rests on the fitted dose curve; in most records, active means well fitted curve in the direction sought with a large enough effect; inconclusive means small, poorly fitted or top-dose-only effect, or another doubt; inactive means no such curve, though single readings can be large; an effect the other way counts as inactive or inconclusive. Potency means the concentration at half of the fitted maximal effect.

`COc1cc(NC(=O)CSc2ncnc3scc(-c4ccccc4)c23)c(C(=O)O)cc1OC` gave ELG1 genotox 2%, FLuc counter 15µM*, SMN2 splice enh 20%, NPC1 prom act 0% and Rab9 promoter act -5%.
For O=C(NCc1ccccc1)C1=C[C@H](c2coc3ccccc3c2=O)C[C@H](OCCCCO)O1 the results were ELG1 genotox -1%, FLuc counter -2%, NPC1 prom act 1% and Rab9 promoter act 8%.
For Cn1ccc(C(=O)Nc2ccc3c(c2)OCCO3)n1 the results were ELG1 genotox 5.8µM*, FLuc counter inconclusive, NPC1 prom act 0.89µM* and Rab9 promoter act 0.71µM*.
`Cc1ccc(O)c(NC(=O)c2cc(-c3ccccc3)on2)c1` gave ELG1 genotox 16µM*, FLuc counter inconclusive, NPC1 prom act inconclusive and Rab9 promoter act 15%.
For Cc1ccc(S(=O)(=O)Nc2ccc(=O)n(Cc3ccc(Cl)c(Cl)c3)c2)cc1 the results were ELG1 genotox -7%, FLuc counter -8%, SMN2 splice enh -23%, NPC1 prom act 5% and Rab9 promoter act -6%.
`N#Cc1ccccc1NC(=O)c1ccc(-c2ccccc2Cl)o1` gave ELG1 genotox inconclusive, FLuc counter inconclusive, SMN2 splice enh inconclusive, NPC1 prom act 4µM* and Rab9 promoter act inconclusive.
Screening C[C@]12O[C@H]1[C@@H](O)C(Br)=C(CO)[C@H]2O returned SMN2 splice enh -2%.
`CCc1ccc2oc(-c3ccc(C)c(NC(=O)Cc4ccccc4)c3)nc2c1` gave FLuc counter 4.8µM* and SMN2 splice enh 23%.
For CCN(CC)C(=O)CSc1nc(N)c2c3c(sc2n1)CC(C)CC3 (centres undefined) the results were ELG1 genotox 16%, FLuc counter 1.9µM*, SMN2 splice enh 10%, NPC1 prom act 17% and Rab9 promoter act 19%.
Screening CCc1c(C)sc(NC(=O)c2ccco2)c1C#N returned ELG1 genotox inconclusive, FLuc counter 17µM*, NPC1 prom act inconclusive and Rab9 promoter act 3.5µM*.
`Cc1ccc(C)c(Cn2c3ccccc3c3cnn(CC(=O)NC4CCCCCC4)c(=O)c32)c1` gave FLuc counter -1% and SMN2 splice enh 8%.
For O=C(Nc1cc(Cl)cc(Cl)c1)c1ccc(F)c(S(=O)(=O)N2CCCCCC2)c1 the results were FLuc counter -4%.
`O=C(O)COc1ccccc1/C=N/NC(=O)CNC(=O)c1ccc(F)cc1` gave ELG1 genotox 0%, FLuc counter -2%, NPC1 prom act 8% and Rab9 promoter act -2%.
`O=C(Nc1ccc(-c2ccc(N3CCCCC3)nn2)cc1)c1ccco1` gave ELG1 genotox inconclusive, FLuc counter 4.8µM*, NPC1 prom act inconclusive and Rab9 promoter act 2.8µM*.
For COc1cccc(-c2noc(-c3ccc4c(c3)OCO4)n2)c1 the results were ELG1 genotox 1.8µM*, FLuc counter 0.54µM*, NPC1 prom act 2.5µM* and Rab9 promoter act 0.56µM*.
For CC1CCCC(C)N1C(=O)CSc1ccc(-c2ccc3c(c2)OCCO3)nn1 (centres undefined) the results were ELG1 genotox -10%, FLuc counter 13µM*, NPC1 prom act -4% and Rab9 promoter act 13%.
Cc1cccc(NC(=O)CCC(=O)N/N=C/c2ccc(O)cc2O)c1 was read as ELG1 genotox 8%, FLuc counter -3%, NPC1 prom act -8% and Rab9 promoter act -4%.
CCOc1cc(S(=O)(=O)N2CCCCCC2)ccc1F was read as ELG1 genotox 2%, FLuc counter -7%, SMN2 splice enh -9%, NPC1 prom act 1% and Rab9 promoter act 0%.
`COC(=O)c1cc(C(=O)OCC(=O)NC(=O)c2ccccc2)cc([N+](=O)[O-])c1` gave ELG1 genotox 2%, FLuc counter -2%, NPC1 prom act -1% and Rab9 promoter act 0%.
Cn1cccc1C(=O)OCc1nc2ccccc2c(=O)[nH]1 was read as ELG1 genotox 6%.
Screening COC(=O)c1ccc(OCCOc2ccccc2)cc1 returned ELG1 genotox inconclusive, FLuc counter 15µM*, SMN2 splice enh -5%, NPC1 prom act 15% and Rab9 promoter act inconclusive.
CCOC(=O)C1C2C=CC3(CN(C4CCCC4)C(=O)C13)O2 (centres undefined) was read as ELG1 genotox 5%, FLuc counter 0%, SMN2 splice enh inconclusive, NPC1 prom act -3% and Rab9 promoter act -2%.
For CNc1ncc(C(=O)c2ccc(Cl)cc2)s1 the results were ELG1 genotox inconclusive, FLuc counter 11µM*, SMN2 splice enh 13µM*, NPC1 prom act 3.5µM* and Rab9 promoter act 2.8µM*.
Cc1c(C)c(C)c(C(=O)c2ccc(NC(=O)c3ccccc3C(=O)O)cc2)c(C)c1C was read as ELG1 genotox 1%, FLuc counter -1%, NPC1 prom act -5% and Rab9 promoter act -3%.
O=C(NCCCN1CCCC1=O)c1cc(-c2ccc3c(c2)OCO3)nc2ccccc12 was read as ELG1 genotox -14%, FLuc counter 24µM*, SMN2 splice enh -5%, NPC1 prom act 0% and Rab9 promoter act -4%.
COc1ccc(OC)c(Nc2nc(=O)c3cccnc3s2)c1 was read as ELG1 genotox 8%, FLuc counter 17µM*, SMN2 splice enh 3%, NPC1 prom act -33% and Rab9 promoter act -14%.
Screening CCCc1c(C(=O)N/N=C/c2cccnc2)nnn1-c1nonc1N returned ELG1 genotox -1%, FLuc counter -15%, NPC1 prom act 1% and Rab9 promoter act -1%.
For CC1CN(C(=O)COC(=O)CSc2ccc([N+](=O)[O-])cc2)CC(C)O1 (centres undefined) the results were ELG1 genotox 1%, FLuc counter 7%, NPC1 prom act -2% and Rab9 promoter act 3%.
`CCOc1ccccc1C(=O)Nc1nc2c(s1)CC(C)CC2` (centres undefined) gave FLuc counter 2.7µM*.
`COc1ccc(N2CCN(C(=O)c3ccc(NC(=O)c4nsc5ccccc45)cc3)CC2)cc1` gave FLuc counter 6.7µM*.
CN(CC(=O)Nc1ccc(Cl)c(C(F)(F)F)c1)C(=O)CCNC(=O)c1ccco1 was read as ELG1 genotox -2%, FLuc counter 8%, NPC1 prom act 1% and Rab9 promoter act -2%.
For CCCCCS(=O)(=O)CCCCCCCCCCn1c(-c2ccc(O)cc2)c(C)c2cc(O)ccc21 the results were SMN2 splice enh -114%.
COC(=O)c1ccc(CN(c2ccc(C(=O)O)c(O)c2)S(=O)(=O)c2ccc(Cl)c([N+](=O)[O-])c2)cc1 was read as ELG1 genotox -3%, FLuc counter -8%, NPC1 prom act -3% and Rab9 promoter act -2%[1.84 µM].
Screening S=c1[nH]ncn1/N=C/c1cccs1 returned ELG1 genotox 5%, FLuc counter -5%, NPC1 prom act -1% and Rab9 promoter act -6%.
